Hits are enriched below; roughly 0.96% of the tested compounds scored in any of these assays.
Texas Red fluor – compound fluoresces in the Texas Red spectral region; Compound fluorescence, Texas Red channel, 547/618 nm; hits give high values; max dye-equivalent concentration, M; 0.06% of 59,000 active; AID 587; in the data active means max dye-equivalent concentration above about 10 nM; inconclusive means between about 1.1 nM and that limit
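Compound fluorescence was read after 15 min at room temperature in 100 mM Tris, pH 8.0, using 547 nm excitation and 618 nm emission across a concentration series. It was expressed as Texas Red dye-equivalent concentration from an on-plate standard curve.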
A647 autofl – compound fluoresces in the A647 spectral region; 59,000 tested, under 10 active; max dye-equivalent concentration, M; Compound fluorescence, A647 channel (570/671 nm), Tris buffer;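 further: values scaled relative to a standard on each plate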
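Spectral profiling of library compounds in pH 8.0 Tris: 15 min room-temperature incubation, single ex/em pair (570/671 nm), response normalized to Alexa 647 equivalents.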
A488 fluor – A488 region autofluorescence; compound autofluorescence, A488 spectral region, dye equivalency; Compound Type: qHTS ECL - MLSMR; max dye equivalency, M; 0.1% of 59,000 active; AID 591
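Intrinsic compound fluorescence is measured in 100 mM Tris buffer at pH 8.0 following 15 min incubation at room temperature. Intensities at 480 nm excitation/540 nm emission are calibrated to an on-plate A488 concentration series, giving dye-equivalent concentrations.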
Resorufin fluor – resorufin region autofluorescence; Compound fluorescence, resorufin region 547/598 nm, buffer; hits give high values; max dye-equivalent concentration, M; 0.04% of 59,000 active
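Tris 100 mM pH 8.0; compound added, 15 min RT; CCD imager read, ex 547 nm/em 598 nm; signal normalized to resorufin standard curve (six concentrations per plate) as dye-equivalent concentration.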
Fluorescein fluor – compound autofluorescence in fluorescein spectral region. Compound autofluorescence, 480/540 nm, fluorescein-equivalent; hits give high values. max fluorescein-equivalent concentration, M. 0.91% of 59,000 active. AID 593; in the data active means max fluorescein-equivalent concentration above about 10 nM; inconclusive means between about 1.1 nM and that limit
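Fluorescein stocks ranging 3 mM down to 300 nM, plus DMSO blanks, were pinned alongside compounds to build a per-plate standard curve. Buffer: 100 mM Tris, pH 8.0. Incubation 15 min, room temperature; filters 480/540 nm.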
Rhodamine fluor – compound autofluorescence in rhodamine spectral region | Rhodamine-region fluorescence, 547/598 nm, Tris buffer; hits give high values | 0.05% of 59,000 active | max dye-equivalent concentration, M; in the data active means max dye-equivalent concentration above about 11 nM; inconclusive means between about 1.1 nM and that limit
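Steps: pin-transfer compounds into pH 8.0 Tris (100 mM), hold 15 min at room temperature, image with a 547/598 nm filter pair, and convert intensities to rhodamine-equivalent concentration using a six-point on-plate rhodamine series.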
The depositor's hits bear a star; i = inactive; u = inconclusive; ! = repeats disagree. Unless noted, how the calls were made is not given here.

SMILES	Texas Red fluor	A647 autofl	A488 fluor	Resorufin fluor	Fluorescein fluor	Rhodamine fluor
N#CC(C(=O)NCCc1ccccc1)c1nc2ccccc2nc1N1CCCCC1 (configuration not stated)	i	3.9e-09	u	i	1.25e-07M*	i
Cc1cc(=O)[nH]c(SCCOc2ccc(OC(C)C)cc2)n1	u	1.71e-08	i	u	2.25e-08M*	u
COc1cc2c(cc1OC)CN(C(=O)CSc1nc(N)c(C#N)cc1C#N)CC2	u	1.5e-09	i	i	1.89e-08M*	i
N#CC(C(=O)NCc1ccccc1)c1nc2ccccc2nc1N1CCCC1 (configuration not stated)	i	2.6e-09	2.19e-08M*	i	3.86e-07M*	i
COCCCNC(=O)C(C#N)c1nc2ccccc2nc1N1CCN(Cc2ccccc2)CC1 (configuration not stated)	i	3e-08	i	i	i	i
Cc1cc(=O)[nH]c(SCCOc2ccc3c(c2)CCC3)n1	i	1e-09	i	i	i	i
CN(C)C=Nc1c(Br)cc(Br)c2nonc12	u	2.32e-08	u	u	3.91e-08M*	u
N#CC(C(=O)OC1CCCCC1)c1nc2ccccc2nc1N1CCCCC1 (configuration not stated)	i	3.9e-09	i	i	1.26e-08M*	i
COc1ccccc1OC[C@H](O)CN1CCN(CC(=O)Nc2c(C)cccc2C)CC1	u	3.3e-09	i	i	i	i
CC1(C)CC[C@]2(C(=O)O)CC[C@]3(C)C(=CC[C@@H]4[C@@]5(C)CC[C@H](O)C(C)(C)[C@@H]5CC[C@@]43C)[C@@H]2C1	i	1e-09	i	i	i	i
O=C1C2CC=C(Cl)CC2C(=O)N1CCc1ccccc1 (configuration not stated)	i	1e-09	i	i	2.03e-08M*	i
N#Cc1c(C(F)(F)F)cc(-c2ccccc2)nc1SCc1nc(N)nc(N2CCOCC2)n1	i	1e-09	i	i	1.62e-08M*	i
CCS(=O)(=O)CCSc1nc(C)cc(C)c1C#N	i	1e-09	i	i	i	i
CN[C@@H]1[C@H](O)[C@H](NC)[C@@H]2O[C@]3(O)C(=O)C[C@@H](C)O[C@H]3O[C@@H]2[C@H]1O	i	2.3e-08	i	i	i	i
Cc1c(CCC#N)c(N2CCN(C3CCCCC3)CC2)n2c(nc3ccccc32)c1C#N	i	2e-09	i	i	1.07e-08M*	i
CCC1C2CN(C(C)=O)CC=C2C(C#N)=C(N)C1(C#N)C#N (configuration not stated)	i	1.21e-08	i	i	u	i
CCN(CC)CCCn1c(=S)[nH]c2ccccc2c1=O	i	1.5e-09	i	i	i	i
COc1ccccc1NC(=O)c1sc2nc(-c3ccco3)ccc2c1N	i	1e-09	i	i	i	i
Cc1ccc2[nH]c3c(c2c1)CN(C(=O)CN1CC(C)OC(C)C1)CC3 (configuration not stated)	i	8.89e-08	i	i	1.12e-08M*	i
C1=C(c2ccc(-c3ccccc3)cc2)Nc2ncnn2C1c1ccco1 (configuration not stated)	i	3.6e-09	u	i	1.42e-07M*	i
CCC(=O)c1ccc(OCC(=O)N2CCc3cc(OC)c(OC)cc3C2)cc1	i	5.8e-09	i	i	u	i
CC(C)n1c(=NC(=O)c2ccco2)c(C#N)cc2c(=O)n3ccccc3cc21	u	1e-09	i	i	1.14e-08M*	i
COc1cccc(C2=CC(c3ccccc3)n3ncnc3N2)c1 (configuration not stated)	i	6.1e-09	i	i	u	i
O=C(c1[nH]o[n+](=O)c1C(=O)c1csc2ccccc12)c1csc2ccccc12	i	1e-09	i	i	i	i
Cn1ncc(N=Cc2c(O)ccc3ccccc23)c1C(=O)N1CCOCC1	i	1e-09	i	i	1.67e-08M*	i
SMILES	Texas Red fluor	A647 autofl	A488 fluor	Resorufin fluor	Fluorescein fluor	Rhodamine fluor
CCN1C(=O)/C(=C2\C=Cc3ccccc3N2CC)OC1=S	u	1.08e-08	3.81e-08M*	2.16e-08M*	8.02e-07M*	2.19e-08M*
CC(=O)c1sc2nc(-c3cccs3)cc(C(F)(F)F)c2c1N	i	1e-09	u	i	7.16e-08M*	i
Cc1ccc(NC(=O)COC(=O)CCc2c[nH]c(=O)[nH]2)cc1	i	1.29e-08	i	i	u	i
CC(C)OC(=O)CC(=O)c1sc2nc3c(cc2c1N)CN(C)CC3	i	2.61e-08	u	i	1.89e-07M*	i
C=C1C(=O)O[C@H]2C[C@@]3(C)CCCC(=C)[C@@H]3C[C@H]12	u	5.2e-09	i	i	i	i
CCOC(=O)N1CCN(c2nc3ccccc3nc2C(C#N)C(=O)NCCc2ccccc2)CC1 (configuration not stated)	i	1e-09	i	i	1.13e-08M*	i
CC(=O)N1CCN(C2=Nc3cccc4cccc2c34)CC1	i	3.58e-08	i	i	2.71e-08M*	i
N[C@@H](Cc1c[nH]c2ccccc12)C(=O)NCC(=O)O	i	3.8e-09	i	i	i	i
C/C(=C\CNc1ncnc2c1ncn2[C@@H]1O[C@@H](CO)[C@@H](O)[C@H]1O)CO	i	1e-09	i	i	i	i
N#CC(C(=O)NC1CC1)c1nc2ccccc2nc1N1CCN(C/C=C/c2ccccc2)CC1 (configuration not stated)	i	1e-09	u	i	1.29e-07M*	i
C=C(CO)[C@H]1Cc2c(ccc3c2O[C@H]2COc4cc(OC)c(OC)cc4[C@@H]2C3=O)O1	i	1.47e-08	i	i	i	i
C[C@@H](CN1CCC(Cc2ccccc2)CC1)[C@H](O)c1ccc(O)cc1	u	5.6e-09	i	i	i	i
Nc1ncnc2c1ncn2[C@@H]1O[C@@H](CO)[C@H](O)[C@@H]1O	i	1.5e-09	i	i	i	i
Cc1cc2nc3c(=O)[nH]c(=O)nc-3n(CC(O)C(O)C(O)CO)c2cc1C (configuration not stated)	i	1e-09	3.12e-08M*	u	7.8e-07M*	u
CCOC(=O)c1sc(NC(=O)CSc2n[nH]c(-c3ccccc3)n2)c(C#N)c1C	i	1.15e-08	i	i	u	i
COC(=O)C1=C(C)NC(C)=C(C(=O)OC(C)C)[C@H]1c1cccc2nonc12	i	2.7e-09	i	i	1.16e-08M*	i
CCOC(=O)CNC(=O)c1ccc2c(c1)OCCO2	i	1e-09	i	i	i	i
CC(C)C1Cc2c(C#N)c(N)sc(=S)c2CO1 (configuration not stated)	i	3.9e-09	i	i	1.28e-08M*	i
Cc1ccc2[nH]c3c(c2c1)CN(C(=O)CN1CCSCC1)CC3	u	1.5e-09	i	i	u	i

Screening results (PubChem BioAssay)
